High-throughput results: PubChem BioAssay, The Scripps Research Institute Molecular Screening Center
Sampled rows, rich in hits. Any-hit rate of the full collection: about 4.8%.
SMARCA2 act = SMARCA2 (BRM) function activators, primary screen, cell-based, luminescence, high throughput; MG213 cells, MMTV-luciferase reporter, dexamethasone, overnight; 370,000 tested, 1% active; activation, % at 9.1 µM; in the data active means activation above about 7.8%
DAX1 inh-1 = DAX1 (NR0B1) inhibitors on StAR promoter, primary screen, cell-based, luminescence, SF-1 (NR5A1), full-length DAX-1; HEK293T StAR-luciferase reporter, SF-1/DAX-1 repression relief; AID 652010, 2013; inhibition, % at 6.8 µM; 370,000 tested, 1.1% active;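 active means inhibition above the mean over all tested compounds plus 3 SD, cut at about 3.6% in these data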;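 further: higher inhibition means more luminescence from relief of DAX-1 repression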
hgDAF-12 ag = H. glycines DAF-12 receptor agonists, primary screen, cell-based, luminescence, HEK293, GAL4 fusion, UAS-luciferase. HEK293 GAL4-hgDAF12 UAS-luciferase reporter, agonist luminescence; normalized to butyrate control. activation, % at 6.8 µM. 370,000 tested, 1.8% active;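 active means activation above a cutoff set at the mean of all screened compounds plus 3 SD, cut at about 10% in these data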
ssDAF12 agonist = S. stercoralis DAF-12 nuclear receptor activators, primary screen, cell-based, luminescence, HEK293, GRIP1 co-expression, lit1-tk-luc; 370,000 tested, 1% active; AID 652126, 2013; activation, % at 6.8 µM; HEK293 ssDAF-12/GRIP1 lit1-tk-luc reporter; % of 3 µM dafachronic acid response;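 active means activation above the mean over all tested compounds plus 3 SD, cut at about 0.9% in these data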
DAX1 inh-2 = DAX1 (NR0B1) inhibitors, primary screen, cell-based, HEK293, Gal4-DAX1, luciferase luminescence. Nuclear receptor subfamily 0 group B member 1 (Homo sapiens), P51843. HEK293 Gal4-DAX1 luciferase reporter. inhibition, % at 6.75 µM. 340,000 tested, 0.99% active;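 active means inhibition above the mean over all tested compounds plus 3 SD, cut at about 4.2% in these data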;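 further: inhibition shows as a rise in luminescence from relieved DAX1 repression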
hcDAF12 agonist = H. contortus DAF-12 nuclear receptor activators, primary screen, cell-based, luminescence, HEK293, lit1-tk-luc reporter. HEK293 hcDAF-12 lit1-tk-luc reporter; 0% DMSO, 100% Δ7-dafachronic acid. activation, % at 6.8 µM. 370,000 tested, 1.4% active;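 active means activation above the mean of all tested compounds plus 3 SD, cut at about 5.5% in these data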
LXR ag = LXR agonists, Gal4 luciferase reporter, confirmation, counter-screen for hcDAF-12 agonist project, cell-based, luminescence, HEK293, H. contortus campaign. activation, % at 6.8 µM. 3,400 tested, under 10 active. HEK293 Gal4-LXR tk-luc reporter, 24 h; normalized: DMSO 0%, positive control 100%. shares compounds with hcDAF12 agonist;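 active means mean percent activation of the reporter above a cutoff set as the average over tested compounds plus their standard deviation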
Target sequence (P55055 whole entry, looked up, the tested form may be a part): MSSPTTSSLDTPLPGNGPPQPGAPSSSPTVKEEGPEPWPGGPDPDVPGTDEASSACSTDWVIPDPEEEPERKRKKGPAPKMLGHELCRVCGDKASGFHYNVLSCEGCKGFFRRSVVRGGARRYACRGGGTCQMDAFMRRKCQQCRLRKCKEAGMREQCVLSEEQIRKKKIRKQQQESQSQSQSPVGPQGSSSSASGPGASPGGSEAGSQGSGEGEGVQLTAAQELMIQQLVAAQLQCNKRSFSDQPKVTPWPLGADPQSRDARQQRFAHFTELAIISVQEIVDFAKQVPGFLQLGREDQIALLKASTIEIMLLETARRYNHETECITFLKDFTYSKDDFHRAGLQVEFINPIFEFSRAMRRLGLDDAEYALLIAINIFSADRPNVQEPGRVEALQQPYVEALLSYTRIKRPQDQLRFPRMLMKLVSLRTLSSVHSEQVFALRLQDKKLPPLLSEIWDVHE
hcDAF12 ag = H. contortus DAF-12 receptor agonists, confirmation, cell-based, luminescence, HEK293, lit1-tk-luc, triplicate | shares compounds with hcDAF12 agonist | activation, % at 6.8 µM | HEK293 hcDAF-12 lit1-tk-luc reporter; % of Δ7-dafachronic acid response | AID 743032, 2013 | 3,400 tested, 61% active;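 active means mean activation across triplicate tests above the threshold derived from the earlier primary screen, cut at about 5.5% in these data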
Large screens that a line does not name were inactive (follow-up assays come after a bar, where shown).

Cc1sc2ncnc(SCC(=O)NNC(=O)c3ccco3)c2c1C	none
Cc1nn(-c2ccc(Cl)cc2)c(=O)c2ccccc12	ssDAF12 agonist 1.1, hcDAF12 agonist 7.2 | LXR ag inactive | hcDAF12 ag 9.9
O=S(=O)(CC1NCc2ccccc21)NCc1ccc(F)cc1 (configuration not stated)	none (no result: DAX1 inh-2)
Fc1ccc(F)c(C2=NNC(=Nc3ccccc3F)SC2)c1	hgDAF-12 ag 13, ssDAF12 agonist 2.7, hcDAF12 agonist 8.6 | LXR ag inactive | hcDAF12 ag 8.1
Cc1ccc(-n2nc3ccc(N)cc3n2)cc1	DAX1 inh-1 3.7, ssDAF12 agonist 0.9, hcDAF12 agonist 12.9 | LXR ag inactive | hcDAF12 ag 6.7
COc1ccccc1C(=O)N/N=C(\C)CC(=O)Nc1ccccn1	hcDAF12 agonist 7.3 | LXR ag inactive | hcDAF12 ag 6.0
Cc1ccc(S(=O)(=O)N2CCCC2c2cccc3[nH]cc(C)c23)cc1 (configuration not stated)	none (no result: DAX1 inh-2)
O=C(CSc1nccc2ccccc12)N1CCN(c2ccccn2)CC1	hcDAF12 agonist 8.2 | LXR ag inactive | hcDAF12 ag inactive
c1coc(-c2cnc3ccccc3n2)c1	DAX1 inh-2 4.4, hcDAF12 agonist 7.8 | LXR ag inactive | hcDAF12 ag 5.7
Cc1ccc(/C=N/NC(=O)c2c[nH]c3ccccc23)s1	none
CCn1c(/C=C/c2c(C)[nH]c3ccccc23)nc2ccccc2c1=O	ssDAF12 agonist 0.9, hcDAF12 agonist 10 | LXR ag inactive | hcDAF12 ag inactive
O=C(NC(=S)Nc1nc(-c2ccccc2)cs1)c1cccs1	hcDAF12 agonist 8.2 | LXR ag inactive | hcDAF12 ag inactive
c1ccc2c(c1)ncc1cccn12	ssDAF12 agonist 1.5, hcDAF12 agonist 6.7 | LXR ag inactive | hcDAF12 ag inactive
O=C(Nc1nc2ccccc2s1)C1=NN(c2ccccc2)C(=O)CC1	hcDAF12 agonist 6.8 | LXR ag inactive | hcDAF12 ag inactive
Cc1ccc(C)c(NC(=O)CN(C)C(=O)c2cc3ccccc3o2)c1	none
COC(=O)[C@]12C[C@H](CC(=O)N3CCN(C(=O)C4CC4)CC3)C(=O)N(Cc3cccc4ccccc34)C1=C[C@H](COCc1ccccc1)O[C@@H]2C	none (no result: DAX1 inh-2)
CN1CCN(C(=O)Nc2ccccc2CC[N+](=O)[O-])CC1	hcDAF12 agonist 13 | LXR ag inactive | hcDAF12 ag inactive
C[C@@H]1CCN(C2CC2)S(=O)(=O)c2c(cccc2N2CC[C@H](O)C2)O1	none (no result: DAX1 inh-2)
Cc1cccc(C(=O)NNC(=O)c2ccc(O)cc2)c1	none
CC(=O)c1c(C)[nH]c(C(=O)OCC(=O)Nc2cc(Cl)ccc2[N+](=O)[O-])c1C	hcDAF12 agonist 7.0 | LXR ag inactive | hcDAF12 ag inactive
O=C(N/N=C/C=C/c1ccccc1)c1cccs1	none
NC(=O)c1ccc(NC(=O)CSc2nnc(-c3ccccc3)n2-c2ccccc2)cc1	none (no result: DAX1 inh-2)
COC(=O)[C@]12C[C@H](CC(=O)NCC3CCCCC3)C(=O)N(Cc3ccc(Cl)cc3Cl)C1=C[C@H](C(C)(C)C)O[C@@H]2C	none (no result: DAX1 inh-2)
CC(C)(C)N(NC(=O)NCCCl)C(=O)c1ccccc1Cl	none (no result: DAX1 inh-2)
O=C(CCC(=O)N1CCOc2ccccc21)NCCCN1CCCCC1	none
FC(F)(F)c1ccccc1NC(=S)Nc1ccccc1	none
COc1ccc(/C=C/C(=O)C2C(=O)C=C(C)OC2=O)cc1O (configuration not stated)	ssDAF12 agonist 1.6, hcDAF12 agonist 13 | LXR ag inactive | hcDAF12 ag inactive
CCCCN(C(=O)c1ccc(S(=O)(=O)N(C)C)cc1)c1nc2ccccc2s1	none
O=C(CCCCl)Oc1ccc2cc(-c3ccc4ccccc4n3)c(=O)oc2c1	hcDAF12 agonist 8.4 | LXR ag inactive | hcDAF12 ag inactive
Cc1cccc(-c2cc3c(nn2)-c2ccccc2C3=O)c1	ssDAF12 agonist 1.7, hcDAF12 agonist 6.6 | LXR ag inactive | hcDAF12 ag 8.6
CCCOc1ccc(C(=O)NC(=S)Nc2nc3ccccc3s2)cc1	hcDAF12 agonist 6.9 | LXR ag inactive | hcDAF12 ag 7.6
Cc1ccc2c(c1)C(CS(=O)(=O)NCc1ccccc1)NC2 (configuration not stated)	none (no result: DAX1 inh-2)
Cc1ccc2nc3c(nc2c1)-c1ccccc1C3=O	ssDAF12 agonist 1.4, hcDAF12 agonist 11 | LXR ag inactive | hcDAF12 ag 6.2
Cc1n[nH]c(C)c1S(=O)(=O)NCCc1ccccc1	none (no result: DAX1 inh-2)
N#CC1(Nc2ccc3ccccc3c2)CCCC1	DAX1 inh-1 4.1, hcDAF12 agonist 6.9 | LXR ag inactive | hcDAF12 ag 7.0
C(=N\n1c2ccccc2c2ccccc21)/c1ccccc1	hcDAF12 agonist 10 | LXR ag inactive | hcDAF12 ag 5.9
O=C(Nc1ccccc1)c1ccccc1O	none
CNS(=O)(=O)c1ccc(NC(=O)c2ccc(Cl)cc2Cl)cc1	none
Cc1ccc(Cn2cc(CN(C3CC3)S(=O)(=O)c3ccccc3Br)nn2)cc1	none (no result: DAX1 inh-2)
Cc1ccc(Nc2nc3ccccc3o2)cc1F	DAX1 inh-1 4.0, hgDAF-12 ag 12, hcDAF12 agonist 7.3 | LXR ag inactive | hcDAF12 ag inactive
CC(C)CC(=O)Nc1cccc(-c2nc3ncccc3o2)c1	none
COc1cccc(CO[C@H]2C=C[C@@H](c3ccccc3)O[C@@H]2CO)c1	none (no result: DAX1 inh-2)
Cc1cccc(NC(=O)c2ccccc2O)c1C	none
